Experimental data published in PubChem BioAssay (Tox21).
The source made the active and inactive calls. Unless noted, the call rests on the fitted dose curve; in most records, active means well fitted curve in the direction sought with a large enough effect in the repeat runs; inconclusive means weak or mixed curves; inactive means no such curve, though single readings can be large; an effect the other way counts as inactive or inconclusive.

Legend:
[1] = qHTS assay to test for compound auto fluorescence at 535 nm (green) in HEK293 cells (AID 720680)
[2] = qHTS assay to test for compound auto fluorescence at 460 nm (blue) in HEK293 cell free culture (AID 720681)
How it was run: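 Compounds were added to cell-free DMEM with 10% FBS and fluorescence read directly. The blue channel used 405 nm excitation and 460 nm emission, with triamterene as the reference fluorophore.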

[3] = qHTS assay to test for compound auto fluorescence at 535 nm (green) in HEK293 cell free culture (AID 720682)
How it was run: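 Each library compound, or DMSO control, is added by pintool to medium alone, comprising DMEM and 10% FBS. Emission at 535 nm following 485 nm excitation is quantified against fluorescein.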

[4] = qHTS assay to test for compound auto fluorescence at 590 nm (red) in HEK293 cell free culture (AID 720683)
How it was run: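 Cell-free wells of DMEM with 10% FBS received compound, and intrinsic fluorescence was read at excitation/emission 540/590 nm. Values expressed as equivalence to Rose Bengal sodium.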

[5] = qHTS assay to test for compound auto fluorescence at 590 nm (red) in HepG2 cell free culture (AID 720684)
How it was run: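 Compound was pinned into wells holding MEM with 10% FBS and no cells, and red fluorescence was read at Ex/Em 540/590 nm. Signal is expressed as auto fluorescence equivalency relative to Rose Bengal sodium.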

[6] = qHTS assay to test for compound auto fluorescence at 460 nm (blue) in HepG2 cell free culture (AID 720685)
How it was run: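 Compound (23 nL) or DMSO pinned into cell-free MEM with 10% FBS; blue fluorescence read at 405/460 nm excitation/emission, expressed as auto-fluorescence equivalency to triamterene.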

[7] = qHTS assay to test for compound auto fluorescence at 535 nm (green) in HepG2 cell free culture (AID 720686)
[8] = qHTS assay to test for compound auto fluorescence at 460 nm (blue) in HepG2 cells (AID 720687)
How it was run: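 HepG2 cells in MEM with 10% FBS, attached overnight at 37 C, were exposed to compound or DMSO for 1 hr at 37 C, 5% CO2. Blue fluorescence was read at 405/460 nm, with triamterene as reference fluorophore.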

[9] = biological target: Glucocorticoid receptor (Homo sapiens) (UniProt P04150); assay: qHTS assay to identify small molecule agonists of the glucocorticoid receptor (GR) signaling pathway (AID 720691; active means well fitted activation curve with a large enough effect in the signal ratio in the repeat runs, not every such curve was filed as active; inconclusive means weak or mixed curves, or effect the other way; inactive means no such curve, though single readings can be large or run the other way; the % refers to the signal ratio; further: potency means the concentration at half of the fitted maximal effect); conditions: GR-bla HeLa, beta-lactamase reporter ratio, 18 h; activation: at 62.4 µM (top of the series)
How it was run: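 Reporter read-out: fluorescence intensity following 2 h room-temperature LiveBLAzer B/G FRET substrate loading. Prior step: GR-bla HeLa cells held 4 h, then treated 18 h at 37 C.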

[10] = qHTS assay to identify small molecule antagonists of the glucocorticoid receptor (GR) signaling pathway - cell viability counter screen (AID 720693); further: nearly all actives have a fitted effect of over 55% in size
[11] = qHTS assay for identifying genotoxic compounds that show differential cytotoxicity against isogenic chicken DT40 cell lines with known DNA damage response pathways - wild type cell line (AID 743012); further: nearly all actives have a fitted effect of over 60% in size; further: potency means the concentration at half of the fitted maximal effect
How it was run: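 Using parental DT40 (300 cells/well), compounds delivered in DMSO incubate 40 h at 37 C/5% CO2. CellTiter-Glo reagent then stands 30 min at room temperature, and luminescence gives cell viability.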

[12] = qHTS assay for identifying genotoxic compounds that show differential cytotoxicity against isogenic chicken DT40 cell lines with known DNA damage response pathways - Rev3 mutant cell line (AID 743014); further: nearly all actives have a fitted effect of over 55% in size; further: potency means the concentration at half of the fitted maximal effect
[13] = qHTS assay for identifying genotoxic compounds that show differential cytotoxicity against isogenic chicken DT40 cell lines with known DNA damage response pathways - Rad54/Ku70 mutant cell line (AID 743015); further: nearly all actives have a fitted effect of over 60% in size; further: potency means the concentration at half of the fitted maximal effect
[14] = qHTS assay to identify small molecule antagonists of the androgen receptor (AR) signaling pathway - cell viability counter screen (AID 743033; further: nearly all actives have a fitted effect of over 45% in size)
[15] = qHTS assay to identify small molecule antagonists of the androgen receptor (AR) signaling pathway using the MDA cell line - cell viability counter screen (AID 743041; further: nearly all actives have a fitted effect of over 45% in size)
How it was run: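 MDA-kb2 AR-luc cells (MMTV-luciferase, AR/GR responsive) treated with compounds plus R1881 agonist for 16 h at 37C. CellTiter-Fluor added at 15.5 h; fluorescence read after 30 min in the same wells.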

[16] = biological target: Androgen receptor (Homo sapiens) (UniProt P10275); assay: qHTS assay to identify small molecule agonists of the androgen receptor (AR) signaling pathway using the MDA cell line (AID 743040; further: nearly all actives have a fitted effect of over 20% in size)
How it was run: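 MDA-kb2 breast carcinoma cells carrying MMTV-luciferase (responsive to AR and GR), plated 5 h then treated 16 h with compounds at 37C, 0% CO2. Read-out was ONE-Glo luminescence after 30 min at room temperature.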

[17] = biological target: Androgen receptor (Homo sapiens) (UniProt P10275); assay: qHTS assay to identify small molecule antagonists of the androgen receptor (AR) signaling pathway using the MDA cell line (AID 743042; further: nearly all actives have a fitted effect of over 55% in size)
How it was run: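 MDA-kb2 breast carcinoma cells carrying MMTV-luciferase (AR/GR responsive) were co-treated with compounds and the agonist R1881 for 16 h at 37C. Inhibition read as ONE-Glo luminescence; CellTiter-Fluor fluorescence measured in parallel for cytotoxicity.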

Measured: Potency

Chain of Glucocorticoid receptor (Homo sapiens) (P04150 whole entry, looked up): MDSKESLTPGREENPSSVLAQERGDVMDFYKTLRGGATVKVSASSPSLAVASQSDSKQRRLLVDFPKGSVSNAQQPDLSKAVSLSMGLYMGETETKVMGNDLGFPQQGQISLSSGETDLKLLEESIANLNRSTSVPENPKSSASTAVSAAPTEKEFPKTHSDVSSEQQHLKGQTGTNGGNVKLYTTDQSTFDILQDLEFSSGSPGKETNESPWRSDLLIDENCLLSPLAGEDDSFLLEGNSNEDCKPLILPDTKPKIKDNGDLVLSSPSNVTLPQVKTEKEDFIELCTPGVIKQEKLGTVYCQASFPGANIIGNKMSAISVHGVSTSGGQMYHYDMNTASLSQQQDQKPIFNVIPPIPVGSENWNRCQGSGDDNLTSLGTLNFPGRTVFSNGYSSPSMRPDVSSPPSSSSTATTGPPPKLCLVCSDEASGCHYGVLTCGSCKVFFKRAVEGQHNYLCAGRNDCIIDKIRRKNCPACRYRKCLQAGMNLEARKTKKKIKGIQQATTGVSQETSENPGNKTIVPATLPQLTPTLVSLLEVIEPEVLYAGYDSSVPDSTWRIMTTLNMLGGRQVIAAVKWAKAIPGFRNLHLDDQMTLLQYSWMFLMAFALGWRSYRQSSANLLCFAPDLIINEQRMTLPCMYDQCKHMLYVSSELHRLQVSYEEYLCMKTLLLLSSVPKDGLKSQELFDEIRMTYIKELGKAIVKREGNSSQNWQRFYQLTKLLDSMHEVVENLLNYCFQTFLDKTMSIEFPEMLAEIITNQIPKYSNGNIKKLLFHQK
Chain of Androgen receptor (Homo sapiens) (P10275 whole entry, looked up): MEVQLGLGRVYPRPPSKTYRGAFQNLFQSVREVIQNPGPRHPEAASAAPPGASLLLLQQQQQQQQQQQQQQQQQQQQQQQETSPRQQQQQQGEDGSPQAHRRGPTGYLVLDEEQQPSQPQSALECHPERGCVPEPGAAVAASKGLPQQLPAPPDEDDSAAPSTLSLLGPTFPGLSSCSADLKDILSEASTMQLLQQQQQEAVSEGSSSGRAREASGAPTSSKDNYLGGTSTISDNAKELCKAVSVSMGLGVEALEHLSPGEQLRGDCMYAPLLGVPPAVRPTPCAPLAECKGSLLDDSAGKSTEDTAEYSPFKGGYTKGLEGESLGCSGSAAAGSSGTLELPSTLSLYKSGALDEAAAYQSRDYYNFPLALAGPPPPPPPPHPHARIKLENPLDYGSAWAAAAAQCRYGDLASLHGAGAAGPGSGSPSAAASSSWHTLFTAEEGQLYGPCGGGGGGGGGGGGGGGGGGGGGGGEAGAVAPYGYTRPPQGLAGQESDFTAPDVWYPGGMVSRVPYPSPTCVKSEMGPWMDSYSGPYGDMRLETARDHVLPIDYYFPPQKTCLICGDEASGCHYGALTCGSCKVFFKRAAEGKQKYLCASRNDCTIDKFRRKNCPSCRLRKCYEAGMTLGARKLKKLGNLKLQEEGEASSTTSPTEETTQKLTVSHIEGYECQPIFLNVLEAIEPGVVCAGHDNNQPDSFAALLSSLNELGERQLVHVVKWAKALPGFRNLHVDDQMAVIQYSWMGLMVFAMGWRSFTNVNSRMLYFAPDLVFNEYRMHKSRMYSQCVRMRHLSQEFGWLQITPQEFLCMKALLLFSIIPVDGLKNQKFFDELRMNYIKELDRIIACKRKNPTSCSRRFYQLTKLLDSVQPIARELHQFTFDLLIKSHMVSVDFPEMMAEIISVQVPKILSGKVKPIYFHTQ

CCCCC(O)c1ccccc1 (stereo not drawn)
inactive: [1] | [2] | [3] | [4] | [5] | [6] | [7] | [8] | [9] | [10] | [11] | [12] | [13] | [14] | [15]

CC(=O)[C@@]1(O)CC[C@H]2[C@@H]3C=C(Cl)C4=CC(=O)[C@@H]5C[C@@H]5[C@]4(C)[C@H]3CC[C@@]21C
inactive: [1] | [2] | [3] | [4] | [5] | [6] | [7] | [8] | [9] | [10] | [11] | [12] | [13] | [14] | [15]

CCCCC(F)(F)[C@@]1(O)CC[C@H]2[C@@H](CC(=O)[C@@H]2CCCCCCC(=O)O)O1
inactive: [1] | [2] | [3] | [4] | [5] | [6] | [7] | [8] | [9] | [10] | [11] | [12] | [13] | [14] | [16] | [15] | [17]

OC(CN1CCCCC1)c1cc(-c2ccccc2)on1 (stereo not drawn)
inactive: [1] | [2] | [3] | [4] | [5] | [6] | [7] | [8] | [9] | [10] | [11] | [12] | [13] | [14] | [15] | [17]

CN1CCC(OC(=O)C(Oc2ccc(Cl)cc2)Oc2ccc(Cl)cc2)CC1
inactive: [1] | [2] | [3] | [4] | [5] | [6] | [7] | [8] | [9] | [10] | [11] | [12] | [13] | [14] | [15]

CO/N=C(\C(=O)N[C@@H]1C(=O)N2C(C(=O)OCOC(=O)C(C)(C)C)=C(/C=C\c3scnc3C)CS[C@H]12)c1csc(N)n1
inactive: [1] | [2] | [3] | [4] | [5] | [6] | [7] | [8] | [9] | [10] | [11] | [12] | [13] | [14] | [15]

CC1(O)CCC(C(C)(C)O)CC1 (stereo not drawn)
inactive: [1] | [2] | [3] | [4] | [5] | [6] | [7] | [8] | [9] | [10] | [11] | [12] | [13] | [14] | [15]

CCN(CC)CCOc1ccccc1OC
inactive: [1] | [2] | [3] | [4] | [5] | [6] | [7] | [8] | [9] | [10] | [11] | [12] | [13] | [14] | [15]

CC(=O)Nc1c(I)c(C(=O)N[C@H]2C(O)O[C@H](CO)[C@@H](O)[C@@H]2O)c(I)c(N(C)C(C)=O)c1I (stereo partly drawn)
inactive: [1] | [2] | [3] | [4] | [5] | [6] | [7] | [8] | [9] | [10] | [11] | [12] | [13] | [14] | [15]

C[C@]12C=CC(=O)C=C1CC[C@@H]1[C@@H]2[C@@H](O)C[C@@]2(C)[C@H]1CC[C@]2(O)C(=O)COC(=O)CCC(=O)O
inactive: [1] | [2] | [3] | [4] | [5] | [6] | [7] | [8] | [10] | [11] | [12] | [13] | [14] | [15]
active: [9] 0.268 µM [inconclusive]

Cn1nnnc1SCC1=C(C(=O)O)N2C(=O)[C@@H](NC(=O)[C@H](O)c3ccccc3)[C@H]2SC1
inactive: [1] | [2] | [3] | [4] | [5] | [6] | [7] | [8] | [9] | [10] | [11] | [12] | [13] | [14] | [15]

O=C(O[C@H]1CN2CCC1CC2)N1CCc2ccccc2[C@@H]1c1ccccc1
active: [11] 11.9 µM | [12] 26.6 µM | [13] 26.6 µM
inactive: [1] | [2] | [3] | [4] | [5] | [6] | [7] | [8] | [9] | [10] | [14] | [15]

C[C@H]1C[C@H]2[C@@H]3CCC4=CC(=O)C=C[C@]4(C)[C@@]3(F)[C@@H](O)C[C@]2(C)[C@@]1(O)C(=O)CCl
active: [9] 0.0017 µM | [11] 18.8 µM | [12] 26.6 µM | [13] 23.7 µM
inactive: [1] | [2] | [3] | [4] | [5] | [6] | [7] | [8] | [10] | [14] | [15]

CCCCC(=O)OCC(=O)[C@]1(O)Cc2c(O)c3c(c(O)c2[C@@H](O[C@H]2C[C@H](NC(=O)C(F)(F)F)[C@H](O)[C@H](C)O2)C1)C(=O)c1c(OC)cccc1C3=O
active: [9] 7.56 µM | [11] 1.5 µM | [12] 1.88 µM | [13] 0.211 µM
inactive: [1] | [2] | [3] | [4] | [5] | [6] | [7] | [8] | [10] | [14] | [15]

CCCCCCCCCCCCCCCCCC(=O)[O][Al]
inactive: [1] | [2] | [3] | [4] | [5] | [6] | [7] | [8] | [9] | [10] | [11] | [12] | [13] | [14] | [15]

O=C1N=C2SCCN2C(=O)C1Cc1ccc(Cl)cc1 (stereo not drawn)
inactive: [1] | [2] | [3] | [4] | [5] | [6] | [7] | [8] | [9] | [10] | [11] | [12] | [13] | [14] | [15]

CCCOc1ccc2nc(NC(=O)OC)sc2c1
active: [11] 2.37 µM | [12] 2.66 µM | [13] 3.35 µM
inactive: [1] | [2] | [3] | [4] | [5] | [6] | [7] | [8] | [9] | [10] | [14] | [15]

C[C@@H]1C/C=C/C=C/C=C/C=C/[C@H](O[C@@H]2O[C@H](C)[C@@H](O)[C@H](N)[C@@H]2O)C[C@@H]2O[C@](O)(C[C@@H](O)C[C@H]3O[C@@H]3/C=C/C(=O)O1)C[C@H](O)[C@H]2C(=O)O
inactive: [1] | [2] | [3] | [4] | [5] | [6] | [7] | [8] | [9] | [10] | [11] | [12] | [13] | [14] | [15]
